A selection: hits, their analogues and other compounds. The true share with any hit is near 2.5%.
Cruzain inh noDet = cruzain (T. cruzi) inhibition without detergent. P25779. AID 1476. purified cruzain, Z-FR-AMC fluorescence, no detergent. hit rate 2.3% among 200,000. Potency, µM, hits mostly inhibitors; note: nearly all actives have a fitted effect of over 40% in size
Target sequence (P25779 123-467 limits assumed): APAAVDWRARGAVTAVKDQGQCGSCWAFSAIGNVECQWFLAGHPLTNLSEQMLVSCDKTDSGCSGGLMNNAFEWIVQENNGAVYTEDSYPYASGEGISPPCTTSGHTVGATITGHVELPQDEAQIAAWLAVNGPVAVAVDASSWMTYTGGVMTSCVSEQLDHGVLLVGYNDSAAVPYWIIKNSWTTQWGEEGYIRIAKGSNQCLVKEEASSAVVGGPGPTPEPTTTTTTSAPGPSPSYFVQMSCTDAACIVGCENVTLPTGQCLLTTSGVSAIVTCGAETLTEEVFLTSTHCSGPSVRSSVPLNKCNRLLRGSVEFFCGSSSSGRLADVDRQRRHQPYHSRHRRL
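Purified cruzain at 1.5 nM, pre-incubated 15 min with compound at room temperature in 100 mM sodium acetate pH 5.5, 5 mM DTT, 0.00005% Triton X-100. Reaction started with 2 uM Z-FR-AMC; AMC fluorescence increase over 60 s gives rate.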
Cruzain Triton = cruzain (T. cruzi) inhibition with detergent. purified cruzain, Z-FR-AMC fluorescence, 0.01% Triton. hit rate 0.43% among 200,000. Potency, µM, hits mostly inhibitors; note: nearly all actives have a fitted effect of over 40% in size
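Cruzain (1.5 nM) preincubated 15 min at RT with compound in 100 mM sodium acetate pH 5.5, 5 mM DTT, 0.01% Triton X-100. Reaction started with 2 uM Z-FR-AMC; AMC fluorescence (ex 360/em 450 nm) change over 60 s gave rate.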
Each line names hits and unclear results; the compound was inactive in the other large screens. Calls come from the whole dose curve; as a rule, active = well fitted curve in the direction sought with a large enough effect; inconclusive = small, poorly fitted or top-dose-only effect, or another doubt; inactive = no such curve, though single readings can be large; an effect the other way counts as inactive or inconclusive.

c1ccc2sc(N3CCN(Cc4ccc5c(c4)OCO5)CC3)nc2c1	none
CC1=NN(C(=O)c2ccncc2)C(=O)[C@@H]1N=Nc1ccc2ccccc2c1	none
Cc1nn(-c2ccccc2)c(N2CCCCC2)c1/C=N/O	none
CCNC(=S)N/N=C1\C(=O)c2cccc3cccc1c23	Cruzain inh noDet inconclusive
Cc1cc(C)cc(C(=O)Nc2c(C(=O)Nc3ccccc3F)oc3ccccc23)c1	none
Cc1ccc(-c2cc(C(=O)N3CCCc4ccccc43)c3ccccc3n2)cc1	Cruzain inh noDet 32µM
COc1ccc(C(=S)N2CCCCCC2)cc1	Cruzain Triton 14.1µM
Cc1cc(C)cc(N2C(=O)CS(=O)(=O)C23C(=O)N(Cc2ccccc2)c2ccccc23)c1 (configuration not stated)	Cruzain inh noDet 6.3µM
COC(=O)c1ccc(NC(=O)COc2ccc(C3C(C#N)=C(N)Oc4c3ccc3ccccc43)cc2OC)cc1 (configuration not stated)	Cruzain inh noDet 7.94µM
O=C(NCCCN1CCc2ccccc2C1)C1CCN(c2nnc(-n3cccc3)s2)CC1	Cruzain Triton 25µM
COc1ccc2nc(-c3ccco3)c(-c3ccco3)nc2c1	Cruzain inh noDet 3.98µM, Cruzain Triton 11.2µM
CCOC(=O)c1c(/N=C/c2c(O)n(-c3ccc(F)cc3)c(=S)[nH]c2=O)sc2c1CCCC2	none
O=C(Nc1ccc(Cl)cc1F)c1ccc(COc2c(F)c(F)c(F)c(F)c2F)o1	Cruzain inh noDet inconclusive, Cruzain Triton 20µM
Cc1ccccc1C(=O)NC1(C(F)(F)F)N=C(c2ccccc2)N(C2CCCCC2)C1=O (configuration not stated)	Cruzain inh noDet inconclusive
COc1cc(C)ccc1OCCOc1c(Cl)cc(Cl)cc1Cl	none
O=S(=O)(NCCc1cn2ccccc2n1)c1ccc(F)c(C(F)(F)F)c1	Cruzain Triton 25µM
CCOC(=O)c1[nH]c2ccc(Cl)cc2c1NC(=O)c1nonc1C	Cruzain inh noDet 10µM
CC(=O)c1cccc(NC(=O)C(OC(=O)c2cccc(S(=O)(=O)N(C)c3ccccc3)c2)c2ccccc2)c1 (configuration not stated)	Cruzain inh noDet 25µM
COc1cc(/C=N/NC(=O)C(=O)/C=C2\NC3(CCCC3)Cc3ccccc32)ccc1O	none
CCOc1ccc(N(CC)S(=O)(=O)N2CCCC(C(=O)NCc3ccccc3Cl)C2)cc1 (configuration not stated)	none
CCc1ccc(OC(C)C(=O)N2CCC(c3nc4ccccc4s3)CC2)cc1 (configuration not stated)	Cruzain inh noDet inconclusive
C=CCNc1nc(-c2sc(NC(=O)CC)nc2C)cs1	Cruzain inh noDet inconclusive
C/C(=N\NC(=O)c1ccc([N+](=O)[O-])c(C)c1)c1ccccc1Cl	none
CCCCCCc1cc2cc(S(=O)(=O)c3ccc(F)c(Cl)c3)c(=O)oc2cc1O	Cruzain inh noDet 20µM
CCCOc1cc(N(CC)CC)ccc1/C=C(/C#N)c1nc2ccc(C)cc2[nH]1	Cruzain inh noDet 20µM
O=C(c1ccc(Cn2c(=O)[nH]c3ccccc3c2=O)cc1)N1CCN(c2ccc(F)cc2)CC1	none
COc1ccc(-c2nc(SCC(=O)c3ccc(OC)c(Br)c3)n[nH]2)cc1	none
COc1ccc(OC)c(-c2cc(C(=O)Nc3cnn(Cc4ccc(Cl)cc4Cl)c3)no2)c1	none
CCc1cccc(C)c1NC(=O)CSc1nc2ccc(N3C(=O)c4ccccc4C3=O)cc2s1	Cruzain inh noDet inconclusive
CC(=O)c1cccc(NC(=O)c2nc3ccccc3n(C)c2=O)c1	none
COc1cc(CN(C(=O)COc2ccccc2)c2ccccn2)cc(OC)c1OC	none
O=C(NC1=NCCS1)C12CC3CC(C1)CC(C(=O)NC1=NCCS1)(C3)C2	none
CC(C)c1ccc(Nc2c(-c3ccccn3)nc3ccccn23)cc1	none
COc1ccc(/C=C2/SC(=O)N(CC(O)Cn3c4ccccc4c4ccccc43)C2=O)cc1 (configuration not stated)	Cruzain inh noDet 10µM
CCN(CC)S(=O)(=O)c1ccc2c(c1)c(=O)c(C(=O)N1CCN(c3ccc(OC)cc3)CC1)cn2C	none
COc1ccc(-c2nc(C)c(CCNC(=O)c3ccccc3Br)s2)cc1OC	Cruzain inh noDet inconclusive
CCN(C(=O)Cn1c(=O)n(CCCS(=O)(=O)C2CCCCC2)c(=O)c2ccccc21)c1cccc(C)c1	none
COc1ccccc1NC(=O)c1c(Nc2ccccc2C)sc(C(=O)Nc2cccc(Cl)c2)c1N	Cruzain inh noDet 3.16µM
CCN1c2ccccc2-c2nc(SCC(=O)Nc3c(C)cc(C)cc3C)ncc2S1(=O)=O	none
COc1ccc(S(=O)(=O)c2c(Nc3c(C)cccc3C)sc(C(=O)c3ccc4c(c3)OCO4)c2N)cc1	Cruzain inh noDet 7.94µM
CC(NC(=O)C1CCN(S(=O)(=O)c2cc([N+](=O)[O-])ccc2Cl)CC1)c1ccccc1 (configuration not stated)	none
COc1ccc(-c2cc(C(=O)Oc3cccc(C)c3)c3cc(C)ccc3n2)cc1	none
Nc1nc(-c2ccco2)c(-c2ccco2)s1	none
O=C(c1ccccc1)c1nn(-c2cccc(Cl)c2)c2nc(-c3ccccc3)cc(=O)n12	Cruzain inh noDet 25µM
Cc1c(C(=O)NCC2COc3ccccc3O2)oc2ccc(S(=O)(=O)N3CC(C)CC(C)C3)cc12 (configuration not stated)	Cruzain inh noDet 20µM
CCOC(=O)N1CCN(CCC(=O)c2ccc(Cl)cc2)CC1	Cruzain inh noDet 12.6µM, Cruzain Triton 14.1µM
CC(=O)CCOC1CCCCO1 (configuration not stated)	none
Cc1ccc(CN2CCc3nc(N4CCN(C)CC4)ncc3C2)s1	none
Cc1c(C)n(Cc2ccccc2)c2ccc(C(=O)N3CCN(c4ccc(F)cc4)CC3)cc12	Cruzain inh noDet 32µM
O=C1NC(=S)S/C1=C\c1ccc(SCc2ccccc2)o1	none
CC(=O)c1cc(-c2ccccc2)n(CCC(=O)Nc2ccc(C(C)C)cc2)c1C	none
Cc1cc(NC(=O)c2ccc(COc3ccc(Cl)c(C)c3)o2)no1	Cruzain inh noDet 25.1µM
CN1CCN(c2ncc3nc(-c4cc(F)cc(F)c4)c(=O)n(C4CC4)c3n2)CC1	Cruzain inh noDet inconclusive
COc1cc(OC)c(NC(=O)CC(c2cccs2)N2Cc3ccccc3C2=O)cc1Cl (configuration not stated)	none
C=CCBr	none
COc1ccc2c(c1)OC(=O)CC2c1ccc2c(c1)OCO2 (configuration not stated)	none
Fc1ccc(CSc2ccc3nnc(-c4cccs4)n3n2)cc1	Cruzain inh noDet inconclusive
O=C(CSc1nc2c([nH]c3ccccc32)c(=O)n1-c1ccc(F)cc1)N1CCCCCC1	none
COc1ccc(CC(=O)NCC(c2ccc(N(C)C)cc2)N2CCOCC2)cc1OC (configuration not stated)	none
COc1ccc(NC(=O)CC2Oc3ccc(C)cc3NC2=O)cc1Cl (configuration not stated)	none
Cc1cccc(N2CCN(C(=O)Cn3c(=O)c4cccn4c4ccc(F)cc43)CC2C)c1 (configuration not stated)	none
S=C(NCCC(c1ccccc1)c1ccccc1)Nc1cccc(Cl)c1	Cruzain inh noDet 16µM
